# Screens from PubChem BioAssay.
# TexasRed fluor: alters Texas Red total fluorescence, flagging assay interference | TRb/SRC2 Texas Red total fluorescence interference | Potency, µM (top dose mostly 106 µM), without a hit: at the top dose fluorescence change, negative = quenching | 0.29% of 280,000 active | AID 1479; active = well fitted curve in either direction with a large enough effect; inconclusive = small, poorly fitted or top-dose-only effect; note: potency is the fitted concentration of half-maximal effect; % is set by controls: 0 for no effect and ±100 for the full control effect
#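 Human TRβ ligand-binding domain (0.6 uM) and Texas Red SRC2 peptide (20 nM) in Tris buffer with 1 uM T3 and 5% DMSO were incubated with pinned compound for 5 hr at ambient temperature. Total fluorescence was computed as S + 2P (555/632 nm).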
# a7 integrin act: activators of alpha7 integrin expression for muscular dystrophy. alpha7betagal myoblasts, beta-gal FDG fluorescence, 48 h. Potency, µM (doses to about 38.3 µM), without a hit: top-dose activation, actives largely listed as activators. 0.064% of 350,000 active. AID 624291;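 note: potency is the fitted concentration of half-maximal effect; 100% = response of the positive control SU9516; nearly all actives have a fitted effect of over 60% in size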
#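 Alpha7betagal+/- myoblasts (passage 13) were plated 16-24 hr, then exposed to compounds (1:260 dilution of DMSO stock) for 48 hours at 37C. After MPER lysis, β-galactosidase reporter activity was read as FDG fluorescence (ex 480/em 540) after 30 minutes.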
# TRb-SRC2 inh: disrupts binding of human TR beta to SRC2; P10828; TRbeta-SRC2 peptide binding, fluorescence polarization; receptor liganded with 1 µM T3; Potency, µM (titrated, usually from 106 µM), without a hit: at the top dose activity change, negative = inhibition, hits mostly inhibitors; 0.065% of 280,000 active; AID 1469;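 note: potency is the fitted concentration of half-maximal effect; plate controls were bound peptide for no effect and peptide without receptor for full effect; nearly all actives have a fitted effect of over 50% in size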
#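 Quantitative HTS by FP: 0.6 uM TRb LBD, 20 nM labeled SRC2 20-mer, 1 uM T3, 5% DMSO; 5 hr ambient incubation; % activity per concentration and potencies from concentration series.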
# ERG Ets-DNA blk: inhibitors of human ERG Ets domain-DNA interaction | Potency, µM (highest dose often 76.9 µM), for inactives: top-dose FP activity, negative = inhibition, actives largely listed as inhibitors | AID 624246 | P11308 | fluorescence polarization, His-ERG Ets domain / labelled DNA | 0.028% of 370,000 active; active = well fitted inhibition curve with a large enough effect in the polarisation, with a control signal flat; inconclusive = small, poorly fitted or top-dose-only effect, or effect the other way, or a change in a side signal; inactive = no such curve, though single readings can be large or run the other way; the % refers to the polarisation;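 note: polarization taken with two DNA probes labelled with fluorescein and Texas red; potency is the fitted concentration of half-maximal effect; % of control where 0% means no effect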
#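 His-tagged ERG Ets domain (1 uM in the protein solution; 300mM KCl, 50mM Tris-HCl, 1mM EDTA, 1mM DTT, pH 7.5) received compound, then a probe mix of 5 nM fluorescein-DNA and 100nM Texas-615-DNA. Fluorescence polarization was read for both dyes.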
# RGS12 GoLoco inh: blocks human Gai1 binding to RGS12 GoLoco peptide, red readout; 0.44% of 230,000 active; Potency, µM (doses to about 61.6 µM), without a hit: top-dose activity, negative = inhibition, most hits filed as inhibitors; AID 880; P63096; Gai1:RGS12 GoLoco peptide FP, rhodamine, 10 min; active = well fitted inhibition curve with a large enough effect, not every such curve was filed as active; inactive = no such curve, though single readings can be large or run the other way; note: potency is the fitted concentration of half-maximal effect; % is set by controls: 0 for no effect and ±100 for the full control effect; nearly all actives have a fitted effect of over 30% in size
# CBFb RUNX1 block: inhibitors of human CBF-beta and RUNX1 interaction. 230,000 tested, under 10 active. AID 1477. Potency, µM (highest dose often 59.8 µM), for the others: at the highest dose activity, negative = inhibition, actives largely listed as inhibitors. Q01196+Q13951. AlphaScreen CBFb-His/RUNX1-biotin binding, biochemical; note: % of control where 0% means no effect
# Target sequence (Q01196 whole entry, looked up): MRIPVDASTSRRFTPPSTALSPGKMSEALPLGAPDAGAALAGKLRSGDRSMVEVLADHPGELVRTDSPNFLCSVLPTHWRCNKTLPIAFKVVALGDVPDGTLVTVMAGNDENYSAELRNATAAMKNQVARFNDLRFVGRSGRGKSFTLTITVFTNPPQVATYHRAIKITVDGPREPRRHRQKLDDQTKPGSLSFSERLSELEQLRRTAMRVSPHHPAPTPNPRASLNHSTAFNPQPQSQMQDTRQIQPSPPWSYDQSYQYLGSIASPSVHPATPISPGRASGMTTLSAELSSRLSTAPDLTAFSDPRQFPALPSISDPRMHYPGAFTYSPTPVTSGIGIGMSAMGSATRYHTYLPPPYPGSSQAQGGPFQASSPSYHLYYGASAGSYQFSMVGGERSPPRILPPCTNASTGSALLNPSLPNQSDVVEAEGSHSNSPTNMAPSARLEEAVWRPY
# Target sequence (Q13951 whole entry, looked up): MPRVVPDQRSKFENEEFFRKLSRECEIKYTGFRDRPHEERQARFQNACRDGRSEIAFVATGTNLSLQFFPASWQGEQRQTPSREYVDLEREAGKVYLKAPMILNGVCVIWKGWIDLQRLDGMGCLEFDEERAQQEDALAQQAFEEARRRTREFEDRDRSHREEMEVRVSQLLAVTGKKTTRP
#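 AlphaScreen binding: CBFb-His and RUNX1-biotin (30 nM each) preincubated 20 min, compound added for 15 min, then nickel and streptavidin beads for 90 min, all at room temperature. Disruption of the interaction by any mechanism counts as activity.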
# Active calls of the source: *; u = inconclusive; x = no result shown; ! = repeats disagree; [ ] = another dose, or the depositor's remark. Shown are actives, neighbours in structure and some others; about 0.45% of the full set was active somewhere. Unless noted, calls come from the whole dose curve; as a rule, active = well fitted curve in the direction sought with a large enough effect; inconclusive = small, poorly fitted or top-dose-only effect, or another doubt; inactive = no such curve, though single readings can be large; an effect the other way counts as inactive or inconclusive.
SMILES,TexasRed fluor,a7 integrin act,TRb-SRC2 inh,ERG Ets-DNA blk,RGS12 GoLoco inh,CBFb RUNX1 block
C=CC(C)n1c(Br)nc2c1c(=O)[nH]c(=O)n2C (configuration not stated),0%,4%,10%,0%,10%,-1%
O=C1CCCC/C1=C\Nc1ccc(O)cc1,u,-12%[7.66 µM],45µM*,-23%,-28%,u
CCCCC1OC23CCCCC2C(C#N)(C(=N)O3)C1(C#N)C#N (configuration not stated),4%,0%,-6%,-11%,-42%,-4%
CCCCCC(O)c1ccc([C@H]2CCC(=O)[C@@H]2CCCCCCC(=O)O)cc1 (some centres not stated),-3%,x,1%,x,x,26%
CCn1cc(S(=O)(=O)c2ccc(OC)cc2)c(=O)c2cc(OC)ccc21,x,u,x,0%,x,x
O=C(Nc1ccc(S(=O)(=O)Nc2nccs2)cc1)c1ccccc1OC(F)F,x,10µM*,x,1%,x,x
Cc1[nH][nH]c(=O)c1C(c1ccc(-c2ccc(Cl)c(Cl)c2)o1)c1c(C)[nH][nH]c1=O,-3%,1%,14µM*,11%,12%,-16%
C=CC1=C(C)C2=Cc3c(C=C)c(C)c4[n]3[Sn+2][n]3c(c(C)c(CCC(=O)O)c3=CC3=NC(=C4)C(C)=C3CCC(=O)O)=CC1=N2,u,x,13µM*,x,1.4µM*,-25%[21.7 µM]
Cc1ccc(CNC(=O)CCCN2C(=O)c3cccnc3Oc3ccc(Cl)cc32)cc1,18µM*[quencher],x,-9%,-4%,x,x
C=CC(=O)OCC[N+](C)(C)C,-2%[201 µM],x,2%[201 µM],x,x,x
CCOc1ccc(NC(=O)c2c(NCc3cccs3)sc3c2CCC(C)C3)cc1 (configuration not stated),355µM*[quencher],x,-21%,-1%,x,x
Oc1ccc(NCc2cccc(OCc3ccc(F)cc3)c2)cc1,16%,-41%,11µM*,u,-22%,-26%
CCCCC1OC23CCCCC2C(C#N)(C#N)C1(C#N)C(=N)O3 (configuration not stated),4%,-23%,7%,-11%,28µM*,-1%
COC(=O)Cn1c(=O)c2c(nc3n2CCN3c2cccc(C)c2)n(C)c1=O,6%,x,11%,-2%,x,x
Cc1ccc(S(=O)(=O)/N=C2/C=C(Sc3ncn[nH]3)C(=O)c3ccccc32)c(C)c1,-15%,x,28µM*,x,-27%,1%
Cc1ccc(C2Nc3cccc4cccc(c34)N2)s1,u,3.2µM*,14%,-7%,-25%,-9%
Cc1cc2nnc(SCC(=O)Nc3ccc(F)c(Cl)c3)n2c2ccccc12,-2%,x,10%,-1%,x,x
CC(C)Sc1nnc(NC(=O)CCc2ccccc2)s1,1%,11%,-8%,-1%,-3%,8%
CC(N)(C(=O)O)c1cccc(CC(=O)O)c1 (configuration not stated),-3%,x,6%,x,8%,28%
C/C=N\NC(=O)CNC(=O)CNC(=O)c1ccccc1,-1%,-4%,1%,35µM*,14%,8%
CCOc1cccc(CNc2ccc(O)cc2)c1OCc1ccccc1Cl,1%[11.2 µM],-22%,2%[11.2 µM],u,-27%,-8%
COCCn1c(C)c(C)c(S(=O)(=O)c2ccccc2)c1N,x,-20%,x,35µM*,x,x
C/C(CC(=O)N1CCN(C=O)CC1)=N\NC(=O)c1cc2ccccc2cc1O,45µM*[quencher],18%,30%,x,14%,u
Nc1nccc(-c2ccc(-n3cnc4ccccc43)cc2)n1,-1%,11µM*,-4%,10%,2%,12%
Cc1nn(C)c(C)c1N1C(=O)c2cccc3c(Br)ccc(c23)C1=O,0%,-28%,u,1%,5%,9%
SMILES,TexasRed fluor,a7 integrin act,TRb-SRC2 inh,ERG Ets-DNA blk,RGS12 GoLoco inh,CBFb RUNX1 block
C=C(C)C(=O)OCC(CC)(COC(=O)C(=C)C)COC(=O)C(=C)C,-1%[201 µM],x,8%[201 µM],x,x,x
CCn1c(C(=O)N2CCC(C(=O)NCCCSC3CCCCC3)CC2)cc2sccc21,-1%,-13%,12%,-3%,43%,-13%
CC[N+](CC)(CC)CCOc1cccc(OCC[N+](CC)(CC)CC)c1OCC[N+](CC)(CC)CC,-1%,x,-4%,-11%,10µM*,6%
O=C(Cl)c1ccc(C(=O)Cl)cc1,-4%[201 µM],x,5%[201 µM],x,x,x
O=[N+]([O-])c1cc(/C=N\Nc2nccs2)ccc1O,25µM*[quencher],x,u,x,5%,x
Oc1cc2c(cc1O)[C@@H](c1ccccc1)CNCC2,0%,x,2%,-2%,13µM*,1%
COc1ccc(CCNC(=O)c2cc(-c3cc(C)ccc3O)n[nH]2)cc1OC,0%,10µM*,-16%,11%,-1%,7%
COc1ccc(C(=O)C[N+]2(C)CCOCC2)cc1,-2%,6%,-2%,x,7.1µM*,1%
COc1cccc2c1C(=N)c1c(O)c3c(c(O)c1C2=O)C[C@](O)(C(C)=O)C[C@@H]3O[C@H]1C[C@H](N)[C@@H](O)[C@H](C)O1,x,x,x,x,0%[14.2 µM],x
CSCC[C@H](N)C(=O)N[C@@H](CCC(=O)O)C(=O)N[C@H](C(=O)NCC(=O)N[C@@H](Cc1c[nH]c2ccccc12)C(=O)N[C@@H](Cc1ccc(O)cc1)C(=O)N[C@@H](CCCNC(=N)N)C(=O)N[C@@H](CO)C(=O)N1CCC[C@H]1C(=O)N[C@@H](Cc1ccccc1)C(=O)N[C@@H](CO)C(=O)N[C@@H](CCCNC(=N)N)C(=O)N[C@H](C(=O)N[C@H](C(=O)N[C@@H](Cc1cnc[nH]1)C(=O)N[C@@H](CC(C)C)C(=O)N[C@@H](Cc1ccc(O)cc1)C(=O)N[C@@H](CCCNC(=N)N)C(=O)N[C@@H](CC(N)=O)C(=O)NCC(=O)N[C@@H](CCCCN)C(=O)O)C(C)C)C(C)C)C(C)C,-1%,x,13%,x,x,2%
CC[C@H](C)[C@H](NC(=O)[C@H](Cc1ccc(O)cc1)NC(=O)[C@H](Cc1cnc[nH]1)NC(=O)[C@H](CCCNC(=N)N)NC(=O)[C@H](CC(C)C)NC(=O)[C@H](C)NC(=O)[C@H](CO)NC(=O)[C@H](Cc1ccc(O)cc1)NC(=O)[C@H](Cc1ccc(O)cc1)NC(=O)[C@H](CCCNC(=N)N)NC(=O)[C@H](C)NC(=O)[C@H](CCSC)NC(=O)[C@H](CC(=O)O)NC(=O)[C@H](CCC(=O)O)NC(=O)[C@H](C)NC(=O)[C@@H]1CCCN1)C(=O)N[C@@H](CC(N)=O)C(=O)N[C@@H](CC(C)C)C(=O)N[C@H](C(=O)N[C@H](C(=O)N[C@@H](CCCNC(=N)N)C(=O)N[C@@H](CCC(N)=O)C(=O)N[C@@H](CCCNC(=N)N)C(=O)N[C@@H](Cc1ccc(O)cc1)C(N)=O)[C@@H](C)O)[C@@H](C)CC,-4%,x,1%,x,x,12%
